Measurements from PubChem BioAssay (NCI).
This is part of a sample that, as a whole, favours compounds with a hit. Of some 79,000 tested, about 15% had one in any assay. No stated cut-off is given here; in the data, active means growth inhibition above about 70%; inactive means the rest.

Key:
[1] = NCI Yeast Anticancer Drug Screen. Data for the rad52 strain (AID 147);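 further: 0% = growth of vehicle-treated control cultures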; details: S. cerevisiae rad52 mutant growth inhibition, active compounds read high
How it was run: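 Measured: yeast growth inhibition. System: strain with a defined DNA damage repair alteration. Reference: vehicle-treated control cultures.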

[2] = NCI Yeast Anticancer Drug Screen. Data for the wt1 strain (AID 149);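 further: 0% = growth of vehicle-treated wt1 cultures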; details: S. cerevisiae wt1 strain (SPY 50644) growth inhibition, active compounds read high
How it was run: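 Vehicle-normalised growth inhibition; strain wt1; compound exposure.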

[3] = NCI Yeast Anticancer Drug Screen. Data for the rad50EPP+ strain (AID 151);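 further: 0% = growth of vehicle-treated control cultures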; details: S. cerevisiae rad50 mutant strain, active compounds read high
How it was run: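 One strain with a rad50 alteration (rad50EPP+) was compound-treated, its growth then compared to that of vehicle controls.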

[4] = NCI Yeast Anticancer Drug Screen. Data for the rad50 strain (AID 155);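 further: 0% = growth of vehicle-only cultures of the same strain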; details: S. cerevisiae rad50 strain growth inhibition, active compounds read high
How it was run: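 A DNA repair-deficient yeast mutant serves as the test organism; compound-induced growth inhibition is calculated against vehicle-treated cells.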

[5] = NCI Yeast Anticancer Drug Screen. Data for the mec2-1 strain (AID 157); details: S. cerevisiae mec2-1 strain, active compounds read high
How it was run: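 Test agents were screened against the mec2-1 yeast strain, with defined DNA repair or cell cycle alteration. Growth was scored as inhibition against vehicle-only controls.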

[6] = NCI Yeast Anticancer Drug Screen. Data for the sgs1 mgt1 strain (AID 161);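 further: 0% = growth of cultures given vehicle only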; details: S. cerevisiae sgs1 mgt1 strain, active compounds read high
How it was run: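 Test agents were incubated with a DNA-repair-mutant yeast strain. Growth was then read and compared against vehicle-treated controls.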

[7] = NCI Yeast Anticancer Drug Screen. Data for the CLN2oe strain (AID 163);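 further: 0% = growth of vehicle-only control cultures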; details: S. cerevisiae CLN2oe strain, active compounds read high
How it was run: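 Here, growth inhibition in a cell-cycle-altered yeast strain after compound exposure was quantified against vehicle control growth.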

[8] = NCI Yeast Anticancer Drug Screen. Data for the cln2 rad14 strain (AID 165);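 further: 0% = growth equal to vehicle treated cultures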; details: S. cerevisiae cln2 rad14 strain, active compounds read high
How it was run: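 Growth of compound-exposed yeast (cln2 rad14 genotype) measured and expressed as inhibition relative to vehicle.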

[9] = NCI Yeast Anticancer Drug Screen. Data for the bub3 strain (AID 167); details: S. cerevisiae bub3 mutant strain, active compounds read high
How it was run: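 Inhibition values come from growth of compound-treated mutant yeast normalised to vehicle-treated controls.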

[10] = NCI Yeast Anticancer Drug Screen. Data for the wt2 strain (AID 169);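 further: 0% = growth of vehicle-treated yeast cultures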; details: S. cerevisiae wt2 strain growth inhibition, active compounds read high
How it was run: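 Genetically defined yeast strains from a DNA-repair/cell-cycle panel were used. Compound-exposed yeast growth was measured, and the inhibition was calculated relative to vehicle treatment.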

[11] = NCI Yeast Anticancer Drug Screen. Data for the mlh1 strain (AID 171);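 further: 0% = growth of vehicle-treated control cultures of the same strain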; details: S. cerevisiae mlh1 strain growth inhibition, active compounds read high
How it was run: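 Here the genetically defined yeast mutant is grown with each compound, and the extent to which its growth falls below that of vehicle-exposed cells is reported.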

[12] = NCI Yeast Anticancer Drug Screen. Data for the sgs1 strain (AID 173);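 further: 0% = growth of vehicle-only control cultures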; details: S. cerevisiae sgs1 mutant, active compounds read high
How it was run: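 Relative growth inhibition, referenced to vehicle, was determined in a yeast strain with a defined alteration affecting DNA damage repair or cell cycle control after compound exposure.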

[13] = NCI Yeast Anticancer Drug Screen. Data for the mlh1 rad18 strain (AID 175); details: S. cerevisiae mlh1 rad18 strain growth inhibition, active compounds read high
How it was run: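 In this whole-cell yeast screen, a strain with altered DNA damage repair is challenged with compound, and its growth is measured against matched vehicle-treated controls.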

[14] = NCI Yeast Anticancer Drug Screen. Data for the rad18 strain (AID 177); details: S. cerevisiae rad18 mutant growth inhibition, active compounds read high
How it was run: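 Screen uses a yeast strain with a defined lesion in DNA damage repair; compound effect is read as loss of growth compared to untreated vehicle cultures.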

[15] = at 5.0 µM (retest, dose inferred, filed as 0.5)
[16] = at 50.0 µM (retest, dose inferred, filed as 5.0)

Measured: growth inhibition

COc1ccc2c3c1OC(C)C31CC(=O)CCC1CC2 (stereo not drawn)
inactive: [1]; at 1.2 µM -4% | [1]; at 3.7 µM -1% | [1]; at 11.0 µM 4% | [1]; at 33.0 µM 2% | [1]; at 100.0 µM 15% | [2]; at 1.2 µM -3% | [2]; at 3.7 µM -4% | [2]; at 11.0 µM -5% | [2]; at 33.0 µM -5% | [2]; at 100.0 µM -3% | [3]; at 1.2 µM -5% | [3]; at 3.7 µM 1% | [3]; at 11.0 µM 6% | [3]; at 33.0 µM -1% | [3]; at 100.0 µM 4% | [4]; at 1.2 µM -2% | [4]; at 3.7 µM 1% | [4]; [15] 13% | [4]; at 11.0 µM 3% | [4]; at 33.0 µM 4% | [4]; [16] 23% | [4]; at 50.0 µM 7.25% | [4]; at 100.0 µM 13% | [5]; at 1.2 µM -4% | [5]; at 3.7 µM -2% | [5]; [15] -15% | [5]; at 11.0 µM -3% | [5]; at 33.0 µM -3% | [5]; [16] 2% | [5]; at 50.0 µM 14.7% | [5]; at 100.0 µM -2% | [6]; [15] 14% | [6]; [16] 25% | [6]; at 50.0 µM 8.45% | [7]; at 1.2 µM -2% | [7]; at 3.7 µM -8% | [7]; at 11.0 µM 1% | [7]; at 33.0 µM -1% | [7]; at 100.0 µM 8% | [8]; [15] 14% | [8]; [16] 9% | [8]; at 50.0 µM 5.05% | [9]; at 1.2 µM -5% | [9]; at 3.7 µM -3% | [9]; [15] 8% | [9]; at 11.0 µM -5% | [9]; at 33.0 µM 0% | [9]; [16] 34% | [9]; at 50.0 µM 10.9% | [9]; at 100.0 µM 8% | [10]; at 1.2 µM -8% | [10]; at 3.7 µM -9% | [10]; at 11.0 µM -7% | [10]; at 33.0 µM -7% | [10]; at 100.0 µM -11% | [11]; at 1.2 µM -6% | [11]; at 3.7 µM -2% | [11]; at 11.0 µM -3% | [11]; at 33.0 µM -4% | [11]; at 100.0 µM 1% | [12]; at 1.2 µM -1% | [12]; at 3.7 µM -6% | [12]; at 11.0 µM -8% | [12]; at 33.0 µM 9% | [12]; at 100.0 µM 9% | [13]; [15] 12% | [13]; [16] 51% | [13]; at 50.0 µM -0.75% | [14]; at 1.2 µM -7% | [14]; at 3.7 µM -1% | [14]; at 11.0 µM 3% | [14]; at 33.0 µM 0% | [14]; at 100.0 µM 25%
